Results as given in publication PMC4336329 (PLoS ONE, 2015).
In all, about 310,000 compounds went through this assay and about 14,000 (4.5%) showed an effect of 50% or more. Effects have a minus sign here. What follows is part of a selection rich in strong results, with near analogues and random picks from the rest.

The molecules below were run against human ether-à-go-go-related gene (hERG) potassium channel (human, UniProt Q12809) (assay: primary screen, population patch clamp on CHO cells stably expressing hERG; higher = less effect of the substance).
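Also: peak tail current of the secondary pulse compared with the same well before compound.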

human ether-à-go-go-related gene (hERG) potassium channel, sequence (Q12809 whole entry, looked up): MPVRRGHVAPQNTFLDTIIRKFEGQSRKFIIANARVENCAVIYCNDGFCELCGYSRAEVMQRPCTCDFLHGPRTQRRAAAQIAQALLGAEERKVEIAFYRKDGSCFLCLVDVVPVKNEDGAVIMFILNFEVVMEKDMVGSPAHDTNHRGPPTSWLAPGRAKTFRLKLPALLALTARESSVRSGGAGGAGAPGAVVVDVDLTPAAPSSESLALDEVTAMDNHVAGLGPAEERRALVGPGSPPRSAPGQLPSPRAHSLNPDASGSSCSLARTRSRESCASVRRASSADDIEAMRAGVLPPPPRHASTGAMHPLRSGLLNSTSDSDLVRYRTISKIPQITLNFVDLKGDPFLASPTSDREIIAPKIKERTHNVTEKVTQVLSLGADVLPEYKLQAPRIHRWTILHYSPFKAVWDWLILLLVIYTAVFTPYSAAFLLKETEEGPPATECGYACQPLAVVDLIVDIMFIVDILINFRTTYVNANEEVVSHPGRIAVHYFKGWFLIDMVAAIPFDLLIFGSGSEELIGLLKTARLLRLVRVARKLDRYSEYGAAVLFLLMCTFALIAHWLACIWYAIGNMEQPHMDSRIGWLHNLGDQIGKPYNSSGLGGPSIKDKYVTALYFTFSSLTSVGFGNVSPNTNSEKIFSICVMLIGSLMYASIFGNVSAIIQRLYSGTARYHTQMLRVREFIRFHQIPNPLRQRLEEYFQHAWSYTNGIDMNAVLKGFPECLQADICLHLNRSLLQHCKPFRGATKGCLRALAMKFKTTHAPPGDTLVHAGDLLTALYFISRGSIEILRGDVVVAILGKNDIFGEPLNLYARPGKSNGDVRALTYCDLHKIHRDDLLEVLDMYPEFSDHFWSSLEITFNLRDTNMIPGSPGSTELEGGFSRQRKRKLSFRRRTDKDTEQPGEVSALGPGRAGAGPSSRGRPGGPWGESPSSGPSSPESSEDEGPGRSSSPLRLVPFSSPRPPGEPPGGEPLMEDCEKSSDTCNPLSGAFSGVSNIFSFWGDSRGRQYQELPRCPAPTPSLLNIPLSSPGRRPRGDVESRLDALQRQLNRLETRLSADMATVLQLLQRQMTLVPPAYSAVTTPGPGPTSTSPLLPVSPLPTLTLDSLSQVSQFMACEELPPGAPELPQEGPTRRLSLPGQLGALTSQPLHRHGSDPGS

Row | SMILES | hERG current change (%, negative = inhibition) at 10uM [%]
1 | C=CCCCCc1nc2ccccc2c(=O)n1N | 6.28
2 | CCC(C(=O)NC1CC1)n1nc(C)c2c(C)n(-c3ccccc3)nc2c1=O (stereo not shown) | 8.02
3 | Cc1csc(NC(=O)c2ccc(Cl)cc2[N+](=O)[O-])n1 | -64.8
4 | COc1ccc(OC)c(C(=O)NC(CC(N)=O)c2ccc(N3CCC(Cc4ccccc4)CC3)c([N+](=O)[O-])c2)c1 (stereo not shown) | -5.07
5 | CCn1cc(C(=O)O)c(=O)c2cnc(N3CCN(C(=S)Nc4ccccc4C(F)(F)F)CC3)nc21 | 6.26
6 | COc1ccc(-c2noc(CN(C(=O)c3cccs3)C(C)C)n2)cc1 | -28.6
7 | CCOC(=O)CSc1nc2c(sc3ccccc32)c(=O)n1CCCN1CCOCC1 | -65.9
8 | CC(C)CC(NC(=O)C1CCC(C)CC1)C(=O)NCc1ccccn1 (stereo not shown) | 18
9 | O=C(Nc1nccs1)c1nc[nH]c1C(=O)NCc1ccccc1 | 3.34
10 | O=C(OC(C(=O)NC1CCCC1)c1ccccc1F)c1ccco1 (stereo not shown) | 5.25
11 | CCCCNC(=O)c1onc(CSc2ccc(F)cc2)c1C(=O)NCCCC | -10.2
12 | CCOc1ccccc1NC(=O)CSc1nnnn1Cc1ccccc1 | -40.5
13 | O=C(O)C(Cc1ccccc1)N1C(=O)c2c(Cl)c(Cl)c(Cl)c(Cl)c2C1=O (stereo not shown) | 3
14 | CCSc1ccccc1C(=O)Nc1ccc([N+](=O)[O-])cc1OC | -51.9
15 | O=S(=O)(Nc1ccc2c(c1)nc1n2CCN(Cc2ccccc2)C1)c1ccc(Cl)cc1 | -2.38
16 | COc1ccc(-c2noc(C(=O)NCc3ccccc3Cl)n2)cc1OC | 0.607
17 | O=C(C(Cc1ccccc1)n1cccc1)N1CCCCCC1 (stereo not shown) | 12.1
18 | N#Cc1ccc(CSc2nnc(-c3ccccn3)n2-c2ccccc2)cc1 | -42.1
19 | C/C=C(/C)C(=O)O[C@H]1[C@@H](O)c2c(ccc3ccc(=O)oc23)OC1(C)C | 3.92
20 | O=C(NC1CC2CCC(C1)N2Cc1ccccc1)c1cccc(F)c1 (stereo not shown) | -60.5
21 | CS(=O)(=O)O.O.Oc1ccc2c3c1O[C@H]1c4oc5ccccc5c4C[C@@]4(O)[C@@H](C2)N(CC2CC2)CC[C@]314 | -76.9
22 | CC(C)(C)c1ccc(C(=O)C2CCCN(C3CCC3)C2)cc1 (stereo not shown) | -18.4

Row | SMILES | hERG current change (%, negative = inhibition) at 10uM [%]
23 | Cc1ccc(-c2nnc3sc(CCc4ccccc4)nn23)cc1 | 6.39
24 | Cc1ccc(-c2noc(CSc3ccccc3)n2)cc1 | 10.2
25 | CCOC(=O)C1=C(CN2CCN(C(=O)c3ccco3)CC2)NC(=O)NC1c1ccc(OC(C)C)cc1 (stereo not shown) | -69.3
26 | CC(C)Cc1cc(CN2CCCC(CO)(Cc3cccc(Cl)c3)C2)[nH]n1 (stereo not shown) | -52.5
27 | CC(C)Cc1nc2oc3c(=O)[nH]cnc3c2c2c1CCC2 | -7.29
28 | COc1ccc(C(=O)N2CCC(C(=O)N3CCN(c4ccc(OC)cc4)CC3)CC2)cc1 | -43.5
29 | O=C(Nc1ccc(F)cc1F)c1ccc2c(c1)OCCO2 | 15.4
30 | CC(C)C[C@H]1CN=C(Nc2ccccc2)N1CCC(C)c1ccccc1 (stereo partly shown) | -67
31 | CC(C)CCN1CCN(Cc2cccc3nonc23)CC1CCO (stereo not shown) | -16.7
32 | O=S(=O)(NC(=NC1CCCCC1)c1ccccc1F)c1ccccc1 | 10.4
33 | Fc1ccc(NC(=S)N2CCN(C/C=C/c3ccccc3)CC2)c(F)c1 | -25.8
34 | CCOC(=O)C1(Cc2ccccc2)CCCN(CCCn2cccn2)C1 (stereo not shown) | -14.2
35 | Cc1c(C(=O)N2CCN(c3ccccc3)CC2)sc2ncnc(N3CCC(C)CC3)c12 | -29.9
36 | O=S(=O)(c1cccs1)N1CCN(Cc2ccccc2)CC1 | -14
37 | O=c1[nH]c(=S)[nH]c2scc(-c3ccc(Br)cc3)c12 | 16.3
38 | COc1cccc(Cl)c1NC(=O)N1CCN(c2cc(C)nc3ccccc23)CC1 | -75.3
39 | Cc1ccc(N2CC(C(=O)NCCN3CCOCC3)CC2=O)cc1 (stereo not shown) | 8.92
40 | O=C(CCS(=O)CCC(=O)NCc1ccccc1)NCc1ccccc1 | 17.7
41 | COc1ccccc1NC(=O)C1CCCN(c2nc(C)cc(C)n2)C1 (stereo not shown) | -10
42 | CN(C)CCN(CC1CCCN(Cc2ccccc2F)C1)C(=O)c1ccc(F)cc1 (stereo not shown) | 3.46
43 | CCCCN(CCCC)CCNC(=O)CSCc1ccc(C)cc1.O=C(O)C(=O)O | -63.2
44 | CCCc1ccc2oc(C(=O)N3CCN(C4CCS(=O)(=O)C4)CC3)c(C)c2c1 (stereo not shown) | -51.3

Row | SMILES | hERG current change (%, negative = inhibition) at 10uM [%]
45 | COc1ccc(-c2nnc(NC(=O)c3ccc(S(=O)(=O)N4CCCc5ccccc54)cc3)o2)cc1 | 0.175
46 | CC1CCN(S(=O)(=O)c2cccc(C(=O)Nc3ccccc3)c2)CC1 | -9.3
47 | CC(C)n1nc(C(=O)Oc2ccc(Cl)cc2)c2ccccc2c1=O | 5.39
48 | COc1ccc(Cl)cc1NC(=O)CCN1C(=O)C2C3C=CC(C4CC34)C2C1=O (stereo not shown) | -24.4
49 | COc1cc(CNc2ccc3c(c2)CCC3)cc(OC)c1O | 12.2
50 | COc1ccc(NC(=O)c2cn(CCC#N)nc2-c2cccs2)cc1 | -11.3
51 | CCc1nn(CC(=O)NCCCN2CCN(C)CC2)c(=O)c2cc3sc(C)cc3n12 | 14.8
52 | COc1ccc2nc(N(CCN(C)C)C(=O)/C=C/c3cccs3)sc2c1.Cl | -55.1
53 | Cn1nc(-c2ccc(Cl)cc2)c2cc(C(=O)N3CCN(C(=O)c4ccco4)CC3)sc21 | -20.7
54 | CCS(=O)(=O)Nc1cccc(C2=NN(S(=O)(=O)CC)C(c3ccccc3)C2)c1 (stereo not shown) | 1.69
55 | O=C(COC(=O)c1cc(=O)c2ccccc2o1)Nc1ccc2ccccc2c1 | 17.6
56 | Cc1cccc(NC(=O)CN2CCN(CC(=O)Nc3ccc(-c4ccccc4)cc3)CC2)c1C | -17
57 | CCC(C)(C)NC(=O)C(c1ccc(OC)cc1)N(C(=O)CCC(=O)Nc1cc(C)on1)c1ccc(OC)cc1OC (stereo not shown) | -7.89
58 | C/C=C/c1ccc(OCC(=O)Nc2ccc(C(N)=O)cc2)c(OC)c1 | 7.23
59 | CCCCN(CCCC)CCNC(=O)c1cn(C)c2ccc(S(=O)(=O)N(C)C3CCCCC3)cc2c1=O | -76.7
60 | Cc1cc(C(=O)NCCC(c2ccccc2)c2ccccc2)c(C)o1 | -17.5
61 | CCCNC(=O)Cn1cccc1C(=O)c1ccccc1 | 14.7
62 | OC(COc1cccc2ccccc12)CN1CCCC1 (stereo not shown) | -29.4
63 | CCN(CC)CCN(C(=O)C1=COCCO1)c1nc2cc3c(cc2s1)OCO3.Cl | -72
64 | COc1ccc2cc(C(=O)C3CCCN(C(=O)Cc4c(C)noc4C)C3)ccc2c1 (stereo not shown) | -68.5
65 | Cc1ccc(C(=O)N/C(=C/c2ccc(C(C)C)cc2)C(=O)NCCCN2CCOCC2)cc1 | -65.8
66 | CCc1ccc2oc(-c3cc(N=Cc4cccc(OC)c4O)ccc3O)nc2c1 | 24.3

Row | SMILES | hERG current change (%, negative = inhibition) at 10uM [%]
67 | COC(=O)C(C)Sc1nc2c(c(=O)[nH]c(=O)n2C)n1CCCc1ccccc1 (stereo not shown) | -72.2
68 | Cc1cc(C)n(C(=O)Cn2nc(C)c(Br)c2C)n1 | 14
69 | O=C(N/N=C/c1c[nH]c2ccc(Br)cc12)c1ccn(Cc2ccc(Cl)cc2Cl)n1 | 6.95
70 | CCOc1ccc(Nc2cc(C)nc3ccc(C)cc23)cc1 | -69.6
71 | CN(C)S(=O)(=O)c1ccc(Cl)c(NC(=O)CN2CCN(Cc3ccc4c(c3)OCO4)CC2)c1 | -64.6
72 | S=C(NCc1ccco1)Nc1ccc(Cl)cc1Cl | 8.1
73 | Clc1cccc(CNCCc2c[nH]c3ccccc23)c1.O=C(O)C(=O)O | -14
74 | COc1ccc(N2C(=O)CC(NC3CCCCNC3=O)C2=O)cc1 (stereo not shown) | 8.59
75 | OC(CN1CCCCC1)Cn1c2ccc(Cl)cc2c2cc(Cl)ccc21 (stereo not shown) | -29.6
76 | COc1cc(CC(=O)OCC(=O)Nc2ncc(Cl)cc2Cl)cc(OC)c1OC | 7.58
77 | O=C(N/C(=C/c1cccs1)C(=O)N1CCCCCC1)c1ccccc1 | -21
78 | Cc1cccc(OCC(=O)Nc2ccc3c(c2)nc(CN2CCCCC2)n3C)c1.Cl | -25.3
79 | O=C(CN1CCCCCC1)Nc1ccc(F)c(F)c1.O=C(O)C(=O)O | -22.4
80 | COc1ccc(C(=O)NC2CCCCC2)cc1S(=O)(=O)N1CCOCC1 | -14.8
81 | Cc1sc2nc(CSc3ccccc3)nc(N3CCC(C(N)=O)CC3)c2c1C | -8.46
82 | CC(C)(C)SCCNC(=O)c1ccc(Cl)c(S(=O)(=O)N2CCOCC2)c1 | -6.74
83 | CN(c1ccc(C(=O)NCc2cccnc2)cc1)S(=O)(=O)c1ccc(Cl)cc1 | -15.8
84 | COc1cccc(NC(=O)c2ccc(CN3CCN(c4ccccc4)CC3)cc2)c1 | -48.8
85 | COc1ccc(-c2nn(CCC#N)cc2C(=O)NCc2ccccc2)cc1OC | -42.3
